SW480 rerep – induces DNA re-replication in SW480 colon adenocarcinoma cells; AID 624297; SW480 DNA re-replication, Hoechst DNA content imaging, 48 h; 340,000 tested, 1.8% active; Potency, µM (series often up to 46.1 µM), without a hit: at the highest dose re-replication activation, most hits filed as activators; also: potency is read from the fitted curve at half-maximal effect; % of control where 0% means no effect; nearly all actives have a fitted effect of over 55% in size
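250 cells/well; 23 nL cpd via pin tool; 48 hr, 37 C, 5% CO2; Hoechst 40 min; imager read of total nuclear intensity, ex 405/em 500-530 nm.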
Giardia killer – Giardia lamblia killing. activity change, % at 7.66 µM, hits read low. Giardia lamblia trophozoite viability. 340,000 tested, 0.15% active; in the data active = activity change below about -80%; inconclusive = between about -30% and that limit;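 also: parasites exposed to compound for two days anaerobically before the ATP read; % is scaled to controls: 0 for no effect and ±100 for the full control effect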
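Luminescent ATP signal served as the viability read-out, measured 15-30 min after adding ATP detection reagent to trophozoites that had been incubated with compounds for 48 hrs at 37 deg C anaerobically at 100 cells/well.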
Chronic BCR inh – chronic active BCR signaling inhibition; ABC-DLBCL IkBa-CBG/CBR reporter, luminescence ratio, 4 h; 340,000 tested, 0.05% active; AID 493014; Potency, µM (doses to about 46.1 µM), without a hit: at the top dose activity change, negative = inhibition, usual class: inhibitors; active = well fitted inhibition curve with a large enough effect in the signal ratio, with a control signal flat, not every such curve was filed as active; inconclusive = small, poorly fitted or top-dose-only effect, or effect the other way, or a change in a side signal; the % refers to the signal ratio;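 also: potency is read from the fitted curve at half-maximal effect; plate controls were basal doxycycline-induced cells for no effect and cells given 10 µM MG132 for full effect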
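Concentration-response series (up to 46 uM) were applied to TMD8 dual-reporter cells for 4 h at 37C with doxycycline. Green/red ratio, after filter-overlap correction, defined %Activity; red signal alone was normalised to basal cells and zero luminescence.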
Gal4-VP16 FLuc – Gal4-VP16 reporter inhibition counter-screen. 310,000 tested, 3.5% active. Potency, µM (top dose mostly 53.6 µM), inactives show at the top dose activity, negative = inhibition, actives largely listed as inhibitors. AID 2546. Drosophila S2 Gal4-VP16 UAS-luciferase, luminescence, 20 h;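 also: Gal4-VP16 expression switched on by copper sulfate through the metallothionein promoter; potency is read from the fitted curve at half-maximal effect; % is scaled to controls: 0 for no effect and ±100 for the full control effect; nearly all actives have a fitted effect of over 50% in size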
MCF10A rereplic – DNA re-replication induction in MCF 10a cells | MCF 10A DNA re-replication, Hoechst nuclear intensity, 48 h | Potency, µM (series often up to 46.1 µM), for the others: at the highest dose activity, positive = re-replication, usual class: activators | 350,000 tested, 2.9% active; also: potency is read from the fitted curve at half-maximal effect; % of control where 0% means no effect; nearly all actives have a fitted effect of over 50% in size
RORgamma inh – inhibitors of mouse ROR gamma transcriptional activity; P51450; Drosophila S2 Gal4-RORgamma UAS-luciferase reporter, 20 h; Potency, µM (doses to about 53.6 µM), for the others: top-dose activity change, negative = inhibition, usual class: inhibitors; 310,000 tested, 5.4% active; also: potency is read from the fitted curve at half-maximal effect; % is scaled to controls: 0 for no effect and ±100 for the full control effect; nearly all actives have a fitted effect of over 60% in size
Target sequence (P51450 whole entry, looked up, the tested form may be a part): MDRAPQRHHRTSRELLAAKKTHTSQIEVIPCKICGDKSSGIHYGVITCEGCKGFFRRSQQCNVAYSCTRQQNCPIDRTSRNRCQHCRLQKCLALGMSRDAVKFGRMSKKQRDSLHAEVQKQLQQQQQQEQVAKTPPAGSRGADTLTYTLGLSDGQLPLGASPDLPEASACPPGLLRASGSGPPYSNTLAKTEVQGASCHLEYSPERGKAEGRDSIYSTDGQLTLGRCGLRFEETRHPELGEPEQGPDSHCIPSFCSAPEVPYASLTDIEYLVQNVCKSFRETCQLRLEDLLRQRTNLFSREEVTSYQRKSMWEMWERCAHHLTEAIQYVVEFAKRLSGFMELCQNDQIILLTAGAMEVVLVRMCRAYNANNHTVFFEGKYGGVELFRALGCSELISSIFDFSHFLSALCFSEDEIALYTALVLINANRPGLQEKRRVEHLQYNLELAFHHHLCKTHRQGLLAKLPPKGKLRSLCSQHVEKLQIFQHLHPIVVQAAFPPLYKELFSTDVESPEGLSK
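Stably transfected Drosophila Schneider cells are the test system, with ROR gamma fused to Gal4 and luciferase under UAS control; luminescence is read after 20 hr of 700 uM copper sulfate induction at ambient temperature.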
* marks the source's active call; other numbers are inactive results; [ ] = another dose, or the depositor's remark. Rows were chosen to be rich in hits. Some 8.3% of all compounds tested hit in one or more screens of this group. Unless noted, calls follow the shape of the dose curve; as a rule, active = well fitted curve in the direction sought with a large enough effect; inconclusive = small, poorly fitted or top-dose-only effect, or another doubt; inactive = no such curve, though single readings can be large; an effect the other way counts as inactive or inconclusive.

`COc1cccc(C(=O)CC(=O)C(=O)Nc2cccc([N+](=O)[O-])c2C)c1` gave SW480 rerep -4%, Giardia killer -14, Chronic BCR inh -2%, Gal4-VP16 FLuc inconclusive, MCF10A rereplic inconclusive and RORgamma inh 14µM*.
`COC(=O)[C@@]1(Cc2ccccc2)[C@H]2c3cc(C(=O)N4CCCC4)n(Cc4ccc(S(C)(=O)=O)cc4)c3C[C@H]2CN1C(=O)c1ccccc1` gave Gal4-VP16 FLuc 21% and RORgamma inh 30%.
Screening Cc1cccc2cc(C(c3nnnn3Cc3ccccc3)N3CCCc4ccccc43)c(=O)[nH]c12 (centres undefined) returned SW480 rerep 4.6µM*, Giardia killer -7, Chronic BCR inh -11%, Gal4-VP16 FLuc -17%, MCF10A rereplic 5.2µM* and RORgamma inh -5%.
For Cc1ccc(/C=N/NC(=O)c2nnn(-c3nonc3N)c2CSc2ccccc2)o1 the results were SW480 rerep -20%, Giardia killer 16, Chronic BCR inh 7%, Gal4-VP16 FLuc 11µM*, MCF10A rereplic 15% and RORgamma inh 7.1µM*.
`CCCCCCCCCCCC(CC1OC(=O)C1CCCCCC)OC(=O)C(CC(C)C)NC=O` (centres undefined) gave SW480 rerep 13%, Gal4-VP16 FLuc 4%, MCF10A rereplic 5.3µM* and RORgamma inh -2%.
For C=C1C(=O)C=C2CN(C(=O)c3ccccc3)[C@@](Cc3ccc(F)cc3)(C(=O)OC)[C@@H]12 the results were SW480 rerep 1.3µM*, Giardia killer inconclusive, Chronic BCR inh inconclusive, Gal4-VP16 FLuc 1.4µM*, MCF10A rereplic 3.7µM* and RORgamma inh 3.2µM*.
COc1ccc(OCCNC(=O)CCCO)cc1 was read as SW480 rerep -3%, Giardia killer 4, Chronic BCR inh 0%, Gal4-VP16 FLuc 0%, MCF10A rereplic -1% and RORgamma inh -1%.
`Cc1cc2ccc3ccccc3c2cc1CN(C)C` gave SW480 rerep 7.3µM*, Giardia killer 3, Chronic BCR inh inconclusive, Gal4-VP16 FLuc -1%, MCF10A rereplic 2% and RORgamma inh -6%.
Screening c1ccc(Cc2nc3ccccc3s2)cc1 returned SW480 rerep inconclusive, Giardia killer -10 and MCF10A rereplic -8%.
Screening CCNC(=S)N(Cc1cc2c(C)ccc(C)c2[nH]c1=O)C1CCCC1 returned SW480 rerep 3.7µM*, Giardia killer 15, Chronic BCR inh 0%, Gal4-VP16 FLuc -12%, MCF10A rereplic inconclusive and RORgamma inh -39%.
`O=C(N/N=C/c1ccc([N+](=O)[O-])o1)c1ccccc1NS(=O)(=O)c1cccs1` gave SW480 rerep inconclusive, Giardia killer inconclusive, Chronic BCR inh inconclusive, Gal4-VP16 FLuc -10%, MCF10A rereplic 18µM* and RORgamma inh -22%.
`COc1cc(/C=C2\CC/C(=C\c3cc(OC)c(OC)c(OC)c3)C2=O)cc(OC)c1OC` gave SW480 rerep inconclusive, Giardia killer 22, Chronic BCR inh -4%, Gal4-VP16 FLuc -7%, MCF10A rereplic 5.8µM* and RORgamma inh 15%.
Screening CCC1C/C(=C\c2cc(OC)c(OC)cc2OC)C(=O)/C(=C/c2cc(OC)c(OC)cc2OC)C1 (centres undefined) returned SW480 rerep 18µM*, Giardia killer 11, Chronic BCR inh inconclusive, Gal4-VP16 FLuc -21%, MCF10A rereplic 4.6µM* and RORgamma inh 24%.
CCOC(=O)C(=CNc1ccc(-c2ccco2)c(Cl)c1)C(=O)OCC was read as SW480 rerep 18%, Giardia killer 18, Chronic BCR inh inconclusive, Gal4-VP16 FLuc -9%, MCF10A rereplic 21µM* and RORgamma inh 18%.
Screening Cc1ccc(S(=O)(=O)CNC(=O)c2ccccc2)cc1 returned SW480 rerep 0%, Giardia killer 11, Chronic BCR inh inconclusive, Gal4-VP16 FLuc -21%, MCF10A rereplic 1% and RORgamma inh inconclusive.
Cc1c(Cl)cccc1NC(=O)CNC(=O)c1cn(-c2ccccc2)nc1-c1cccnc1 was read as SW480 rerep 0%, Giardia killer 4, Chronic BCR inh 3% and MCF10A rereplic 1%.
O=C(N/N=C/c1cn[nH]c1-c1ccc(F)cc1)c1ccncc1 was read as SW480 rerep -5%, Giardia killer 7, Chronic BCR inh -4%, Gal4-VP16 FLuc -9%, MCF10A rereplic 2% and RORgamma inh -13%.
For COc1ccc(-c2cc3ccc(O)cc3oc2=O)cc1 the results were SW480 rerep 18µM*, Giardia killer inconclusive, Chronic BCR inh -21%, Gal4-VP16 FLuc -6%, MCF10A rereplic 18µM* and RORgamma inh -13%.
For NS(=O)(=O)c1ccc(CCNCc2cc(Br)ccc2OCc2ccccc2)cc1 the results were SW480 rerep inconclusive, Giardia killer 8, Chronic BCR inh -3%, Gal4-VP16 FLuc 16µM*, MCF10A rereplic inconclusive and RORgamma inh inconclusive.
CCOc1ccc(Nc2oc(-c3cccc(Cl)c3)nc2C#N)cc1 was read as SW480 rerep inconclusive, Giardia killer -3, Chronic BCR inh -23%, Gal4-VP16 FLuc 29%, MCF10A rereplic 16µM* and RORgamma inh 35%.
For Cc1ccc(NC(=O)N2CCc3ccccc32)cc1C the results were SW480 rerep 1%, Giardia killer -21, Chronic BCR inh inconclusive, Gal4-VP16 FLuc inconclusive, MCF10A rereplic inconclusive and RORgamma inh inconclusive.
CCCN1CNc2c(c(=O)[nH]c(=S)n2CCc2ccccc2OC)C1 was read as Giardia killer 3.
For Cc1ccc(C)c(OCCCCCn2ccnc2)c1 the results were SW480 rerep -5%, Giardia killer 0, Chronic BCR inh 2%, Gal4-VP16 FLuc -30%, MCF10A rereplic -4% and RORgamma inh 8.9µM*.
CCOC(=O)C1CCCN(C(c2ccccn2)c2c(C)[nH]c3ccccc23)C1 (centres undefined) was read as SW480 rerep 26%, Giardia killer 12, Chronic BCR inh inconclusive, Gal4-VP16 FLuc -5%, MCF10A rereplic 5% and RORgamma inh 13µM*.
For COc1ccc(-c2nc(NC(=O)c3cc(C(C)(C)C)nn3C)sc2C)cc1 the results were SW480 rerep 16µM*, Giardia killer -4, Chronic BCR inh inconclusive, Gal4-VP16 FLuc -11%, MCF10A rereplic 15µM* and RORgamma inh inconclusive.

Assay outcomes (PubChem)
